Measured values reported in the supplement of paper PMC11001985.

These targets were tested with C#CCNC(=O)CCSSCCC(=O)NCCc1ccc(C=O)c(C=O)c1 (assay: lysine labeling ratio R10:1 (500 µM / 50 µM probe), SILAC-ABPP in living cells; higher = lower intrinsic lysine reactivity toward the probe, active = 2 or less). Settings: HeLa; probe concentrations 500 vs 50 µM.
How it was run: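 In PBS at room temperature, living HeLa cells grown with SILAC light or heavy labels were treated with 50 µM or 500 µM of an alkyne-tagged, disulfide-linked lysine probe, with label swaps in both directions. Analysis was by LC-MS/MS on a TIMS-TOF Pro after click to biotin-azide, neutravidin capture and DTT release. For each lysine, R is the median across forward and reverse replicates of the filtered median high-probe/low-probe MS1 peptide ratio, capped at 20.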

Sequence of UniProt Q9UKX5 (Q9UKX5 whole entry): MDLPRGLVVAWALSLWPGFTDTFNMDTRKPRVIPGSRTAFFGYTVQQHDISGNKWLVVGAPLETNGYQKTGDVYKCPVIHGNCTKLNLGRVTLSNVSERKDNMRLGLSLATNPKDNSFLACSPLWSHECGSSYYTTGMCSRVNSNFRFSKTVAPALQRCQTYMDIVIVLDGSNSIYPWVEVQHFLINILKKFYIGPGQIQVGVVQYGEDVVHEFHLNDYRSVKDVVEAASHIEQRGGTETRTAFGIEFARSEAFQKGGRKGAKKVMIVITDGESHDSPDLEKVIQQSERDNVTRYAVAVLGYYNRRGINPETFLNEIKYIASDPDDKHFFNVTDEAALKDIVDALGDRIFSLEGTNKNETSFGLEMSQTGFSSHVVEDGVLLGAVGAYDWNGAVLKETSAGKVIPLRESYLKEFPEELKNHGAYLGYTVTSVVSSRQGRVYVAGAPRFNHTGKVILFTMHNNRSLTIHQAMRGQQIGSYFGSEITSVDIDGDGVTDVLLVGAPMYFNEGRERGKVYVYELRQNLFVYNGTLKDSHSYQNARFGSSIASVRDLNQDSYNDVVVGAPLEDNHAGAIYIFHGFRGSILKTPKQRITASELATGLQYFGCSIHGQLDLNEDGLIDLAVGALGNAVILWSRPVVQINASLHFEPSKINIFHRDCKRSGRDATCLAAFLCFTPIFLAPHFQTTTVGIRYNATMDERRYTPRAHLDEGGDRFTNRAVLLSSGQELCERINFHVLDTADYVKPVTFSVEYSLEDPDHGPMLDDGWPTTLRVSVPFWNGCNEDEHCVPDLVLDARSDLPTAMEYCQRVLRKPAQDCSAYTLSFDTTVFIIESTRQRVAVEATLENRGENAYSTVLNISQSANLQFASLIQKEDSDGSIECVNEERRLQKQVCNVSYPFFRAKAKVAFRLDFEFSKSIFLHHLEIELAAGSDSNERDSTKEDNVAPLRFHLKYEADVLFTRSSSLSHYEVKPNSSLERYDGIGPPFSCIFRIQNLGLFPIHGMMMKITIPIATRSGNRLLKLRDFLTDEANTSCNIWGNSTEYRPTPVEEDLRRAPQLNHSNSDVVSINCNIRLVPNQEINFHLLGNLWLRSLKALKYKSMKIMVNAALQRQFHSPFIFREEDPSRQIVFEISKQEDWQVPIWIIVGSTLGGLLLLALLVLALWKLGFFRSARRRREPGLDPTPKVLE
Sequence of UniProt P23528 (P23528 whole entry): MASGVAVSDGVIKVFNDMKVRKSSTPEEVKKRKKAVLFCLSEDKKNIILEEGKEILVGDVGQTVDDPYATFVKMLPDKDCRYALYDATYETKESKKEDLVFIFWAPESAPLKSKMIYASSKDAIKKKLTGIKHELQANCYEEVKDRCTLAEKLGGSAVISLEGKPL
Sequence of UniProt P06733 (P06733 whole entry): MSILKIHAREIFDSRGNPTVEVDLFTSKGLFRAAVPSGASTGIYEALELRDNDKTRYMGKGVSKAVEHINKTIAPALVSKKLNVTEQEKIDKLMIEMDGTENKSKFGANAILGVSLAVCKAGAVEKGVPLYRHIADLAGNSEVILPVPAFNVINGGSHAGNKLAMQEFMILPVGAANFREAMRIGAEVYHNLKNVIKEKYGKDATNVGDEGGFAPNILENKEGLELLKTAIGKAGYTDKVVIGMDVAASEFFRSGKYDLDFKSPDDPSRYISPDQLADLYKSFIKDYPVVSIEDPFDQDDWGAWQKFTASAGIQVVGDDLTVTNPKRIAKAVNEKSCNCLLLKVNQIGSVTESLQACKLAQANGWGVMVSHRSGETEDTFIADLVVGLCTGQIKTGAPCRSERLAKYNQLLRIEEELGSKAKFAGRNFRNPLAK
Sequence of UniProt P00533 (P00533 whole entry): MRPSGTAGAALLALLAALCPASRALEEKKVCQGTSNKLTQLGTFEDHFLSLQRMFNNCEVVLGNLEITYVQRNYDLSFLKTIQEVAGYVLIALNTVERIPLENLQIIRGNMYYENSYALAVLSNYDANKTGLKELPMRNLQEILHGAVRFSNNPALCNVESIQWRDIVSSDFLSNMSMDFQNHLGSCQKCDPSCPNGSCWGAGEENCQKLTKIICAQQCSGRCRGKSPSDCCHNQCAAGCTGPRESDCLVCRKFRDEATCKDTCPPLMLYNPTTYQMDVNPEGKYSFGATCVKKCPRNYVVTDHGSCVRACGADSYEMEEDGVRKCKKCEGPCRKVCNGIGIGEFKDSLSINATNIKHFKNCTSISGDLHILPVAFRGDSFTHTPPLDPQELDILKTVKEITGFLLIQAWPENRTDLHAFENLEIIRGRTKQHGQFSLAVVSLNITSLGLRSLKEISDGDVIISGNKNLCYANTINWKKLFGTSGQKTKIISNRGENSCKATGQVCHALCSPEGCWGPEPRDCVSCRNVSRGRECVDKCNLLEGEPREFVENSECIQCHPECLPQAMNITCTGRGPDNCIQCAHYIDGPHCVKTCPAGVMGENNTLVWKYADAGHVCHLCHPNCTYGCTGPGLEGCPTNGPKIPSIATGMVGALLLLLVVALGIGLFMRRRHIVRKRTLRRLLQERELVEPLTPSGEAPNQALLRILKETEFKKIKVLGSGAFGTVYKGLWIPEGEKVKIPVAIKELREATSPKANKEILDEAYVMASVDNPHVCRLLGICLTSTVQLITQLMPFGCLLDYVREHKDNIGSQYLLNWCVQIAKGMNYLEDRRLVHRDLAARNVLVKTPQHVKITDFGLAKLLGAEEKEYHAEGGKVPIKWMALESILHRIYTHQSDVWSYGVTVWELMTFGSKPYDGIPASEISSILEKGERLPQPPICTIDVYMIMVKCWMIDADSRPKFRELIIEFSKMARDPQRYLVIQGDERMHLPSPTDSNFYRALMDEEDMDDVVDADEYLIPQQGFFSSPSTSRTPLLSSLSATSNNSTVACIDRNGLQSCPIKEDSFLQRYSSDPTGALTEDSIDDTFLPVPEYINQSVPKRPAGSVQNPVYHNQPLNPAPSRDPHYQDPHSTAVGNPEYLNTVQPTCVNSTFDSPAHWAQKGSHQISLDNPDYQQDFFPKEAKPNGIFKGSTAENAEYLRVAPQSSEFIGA
Sequence of UniProt P37802 (P37802 whole entry): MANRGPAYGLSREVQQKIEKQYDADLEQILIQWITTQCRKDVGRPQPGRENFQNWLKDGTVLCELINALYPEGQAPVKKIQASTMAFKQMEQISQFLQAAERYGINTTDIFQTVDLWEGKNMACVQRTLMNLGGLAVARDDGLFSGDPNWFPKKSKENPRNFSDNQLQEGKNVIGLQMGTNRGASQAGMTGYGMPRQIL
Sequence of UniProt P78310 (P78310 whole entry): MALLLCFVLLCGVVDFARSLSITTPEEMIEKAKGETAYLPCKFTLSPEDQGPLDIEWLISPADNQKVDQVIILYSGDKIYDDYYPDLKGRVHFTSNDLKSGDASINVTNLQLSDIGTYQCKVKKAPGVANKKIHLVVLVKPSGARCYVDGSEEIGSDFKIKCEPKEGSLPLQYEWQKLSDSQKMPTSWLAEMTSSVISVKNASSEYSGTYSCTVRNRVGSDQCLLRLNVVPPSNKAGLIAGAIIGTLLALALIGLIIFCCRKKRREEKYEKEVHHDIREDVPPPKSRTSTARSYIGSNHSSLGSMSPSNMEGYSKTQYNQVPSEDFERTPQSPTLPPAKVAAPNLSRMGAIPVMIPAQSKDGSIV
Sequence of UniProt Q14964 (Q14964 whole entry): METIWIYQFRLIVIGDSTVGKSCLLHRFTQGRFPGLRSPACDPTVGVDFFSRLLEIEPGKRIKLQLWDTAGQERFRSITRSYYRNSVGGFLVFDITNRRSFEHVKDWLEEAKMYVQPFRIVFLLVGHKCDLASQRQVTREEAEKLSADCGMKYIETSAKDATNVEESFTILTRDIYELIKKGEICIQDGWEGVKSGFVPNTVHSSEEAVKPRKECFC
Sequence of UniProt P48643 (P48643 whole entry): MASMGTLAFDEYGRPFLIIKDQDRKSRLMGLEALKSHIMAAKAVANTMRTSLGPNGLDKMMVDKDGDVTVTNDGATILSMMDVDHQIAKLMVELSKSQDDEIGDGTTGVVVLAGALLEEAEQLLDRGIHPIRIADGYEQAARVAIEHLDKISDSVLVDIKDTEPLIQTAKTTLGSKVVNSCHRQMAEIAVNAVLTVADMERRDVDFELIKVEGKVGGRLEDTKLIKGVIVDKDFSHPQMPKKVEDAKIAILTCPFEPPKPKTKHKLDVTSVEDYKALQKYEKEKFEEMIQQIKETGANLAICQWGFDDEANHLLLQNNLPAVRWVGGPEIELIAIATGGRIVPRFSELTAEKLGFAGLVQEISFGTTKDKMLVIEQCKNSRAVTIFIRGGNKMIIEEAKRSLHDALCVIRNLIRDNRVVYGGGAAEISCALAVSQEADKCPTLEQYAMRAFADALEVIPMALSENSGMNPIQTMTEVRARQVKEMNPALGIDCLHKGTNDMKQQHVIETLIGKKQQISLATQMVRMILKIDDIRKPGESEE
Sequence of UniProt Q15582 (Q15582 whole entry): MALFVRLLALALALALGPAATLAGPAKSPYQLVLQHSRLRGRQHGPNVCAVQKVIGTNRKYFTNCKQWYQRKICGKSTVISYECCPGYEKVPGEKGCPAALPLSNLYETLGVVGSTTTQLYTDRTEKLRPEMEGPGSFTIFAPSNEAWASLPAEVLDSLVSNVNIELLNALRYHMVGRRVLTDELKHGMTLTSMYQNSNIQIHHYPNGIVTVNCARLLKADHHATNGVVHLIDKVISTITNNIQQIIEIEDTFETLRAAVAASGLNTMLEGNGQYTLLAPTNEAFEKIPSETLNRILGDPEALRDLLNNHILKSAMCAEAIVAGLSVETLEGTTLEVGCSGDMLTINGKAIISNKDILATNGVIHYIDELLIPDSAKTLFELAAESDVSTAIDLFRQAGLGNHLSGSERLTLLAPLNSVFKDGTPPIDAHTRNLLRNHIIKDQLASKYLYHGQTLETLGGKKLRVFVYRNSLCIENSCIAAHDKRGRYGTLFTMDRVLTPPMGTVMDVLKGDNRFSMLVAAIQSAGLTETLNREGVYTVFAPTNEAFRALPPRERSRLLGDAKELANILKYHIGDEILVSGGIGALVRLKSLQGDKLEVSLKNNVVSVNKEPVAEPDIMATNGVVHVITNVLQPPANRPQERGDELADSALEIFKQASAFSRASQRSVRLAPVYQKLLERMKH

Target	lysine labeling ratio R10:1
UniProt Q8WXI7 (lysine site: K13714)	7.68 (inactive)
MYH9 (lysine site: K1459) (UniProt P35579)	1.3 (active)
DYNC1H1 (lysine site: K3480) (UniProt Q14204)	1.73 (active)
PDCD6IP (lysine site: K374) (UniProt Q8WUM4)	5.72 (inactive)
CXADR (lysine site: K88) (UniProt P78310)	1.11 (active)
UniProt Q9UKX5 (lysine site: K223)	2.86 (inactive)
PGK1 (lysine site: K146) (UniProt P00558)	1.57 (active)
TAGLN2 (lysine site: K154) (UniProt P37802)	1.43 (active)
EGFR (lysine site: K294) (UniProt P00533)	3.59 (inactive)
CFL1 (lysine site: K78) (UniProt P23528)	1.61 (active)
LAMA5 (lysine site: K1940) (UniProt O15230)	1.65 (active)
TGFBI (lysine site: K676) (UniProt Q15582)	3.4 (inactive)
UniProt P08727 (lysine site: K370)	3.4 (inactive)
UniProt Q14964 (lysine site: K63)	2.17 (inactive)
ITGA3 (lysine site: K620) (UniProt P26006)	1.8 (active)
ENO1 (lysine site: K262) (UniProt P06733)	2.83 (inactive)
CCT5 (lysine site: K514) (UniProt P48643)	2.42 (inactive)
